Assay results: PubChem BioAssay (NCI)
About 83,000 compounds went through this panel and 20% of them were active in at least one assay; those are over-represented in the sample as a whole.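 Results are percent growth after 48 hours of single-concentration exposure. 100 means growth as in untreated cells, lower positive values show inhibition; negative values down to -100 show cell death.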 The source made the active and inactive calls. How the source made its calls: active means growth percent below 10; inactive means the rest.

These compounds were tested on A549/ATCC NSCLC (assay: NCI-60 one-dose screen, 48 h (100 = growth as untreated, 0 = no growth, -100 = all killed)). Conditions: 10 µM unless noted.
For `COc1cc(/C=C/c2cn[nH]c2-c2ccc(C)cc2)cc(OC)c1OC`, the growth was 29.2% (inactive). `COc1ccc(C/C(C)=C(\c2ccc(Cl)cc2)c2ccc(OCCN3CCCC3)cc2)cc1` was tested, and the growth was 79% (inactive). In the case of `CN(C)Cc1ccc(NC(=O)c2cncc(C#Cc3cnc(N)c4ncccc34)c2)cc1C(F)(F)F`, the growth is reported as -15.4% (active). `COC(=O)c1c(C)nc(C)c2c1C(=O)C=C(NCc1ccccc1)C2=O` was tested, and the growth was 103% (inactive). `N#CSc1c[nH]c2ccc(/C=C/C(=O)/C=C(O)/C=C/c3ccc4[nH]cc(SC#N)c4c3)cc12` was tested, and the growth was 12.4% (inactive). In the case of `Cc1ccc(-c2nc(SCC(=O)N3CCN(c4cc5c(cc4F)c(=O)c(C(=O)O)cn5C4CC4)CC3)nc(Cl)c2C#N)cc1`, the growth is reported as 107% (inactive). `COC(=O)/C=C1/SC(=NCc2ccccc2)N(CCc2c[nH]c3ccccc23)C1=O` was tested, and the growth was 93.1% (inactive). For `C=C(C)[C@@H]1CC[C@]2(C(=O)N3CCN(C)CC3)CC[C@]3(C)[C@H](CC[C@@H]4[C@@](C)(CCC(=O)O)[C@H](C(=C)C)CC[C@]43C)[C@@H]12`, the growth was 65.7% (inactive). In the case of `Nc1[nH]nc2nc(-c3ccccc3)n3c4ccccc4nc3c12`, the growth is reported as 101% (inactive). With `CN1CCOCCN(C)Cc2ccc3ccc(cc3c2)CN(C)CCOCCN(C)Cc2ccc3ccc(cc3c2)C1` the growth was 96.3% (inactive). For `COc1ccc(/C=N/Nc2c3ccccc3nc3ccccc23)cc1`, the growth was 96.5% (inactive). With `C=C1C(=O)O[C@H]2[C@H]1CC/C(CNC(=O)Cc1c[nH]c3ccccc13)=C\CC[C@@]1(C)O[C@@H]21` the growth was 62% (inactive).
